{
  "source": "paper PMC4336329",
  "about": "(PLoS ONE, 2015)",
  "note": "Out of some 310,000 compounds screened, about 2,200 (0.71%) showed an effect of 50% or more. Effects have a minus sign here. The entries come from a sample that favours strong results as a whole.",
  "data": [
    {"molecular_target": "human ether-à-go-go-related gene (hERG) potassium channel (human, UniProt Q12809)", "sequence (Q12809 whole entry, looked up)": "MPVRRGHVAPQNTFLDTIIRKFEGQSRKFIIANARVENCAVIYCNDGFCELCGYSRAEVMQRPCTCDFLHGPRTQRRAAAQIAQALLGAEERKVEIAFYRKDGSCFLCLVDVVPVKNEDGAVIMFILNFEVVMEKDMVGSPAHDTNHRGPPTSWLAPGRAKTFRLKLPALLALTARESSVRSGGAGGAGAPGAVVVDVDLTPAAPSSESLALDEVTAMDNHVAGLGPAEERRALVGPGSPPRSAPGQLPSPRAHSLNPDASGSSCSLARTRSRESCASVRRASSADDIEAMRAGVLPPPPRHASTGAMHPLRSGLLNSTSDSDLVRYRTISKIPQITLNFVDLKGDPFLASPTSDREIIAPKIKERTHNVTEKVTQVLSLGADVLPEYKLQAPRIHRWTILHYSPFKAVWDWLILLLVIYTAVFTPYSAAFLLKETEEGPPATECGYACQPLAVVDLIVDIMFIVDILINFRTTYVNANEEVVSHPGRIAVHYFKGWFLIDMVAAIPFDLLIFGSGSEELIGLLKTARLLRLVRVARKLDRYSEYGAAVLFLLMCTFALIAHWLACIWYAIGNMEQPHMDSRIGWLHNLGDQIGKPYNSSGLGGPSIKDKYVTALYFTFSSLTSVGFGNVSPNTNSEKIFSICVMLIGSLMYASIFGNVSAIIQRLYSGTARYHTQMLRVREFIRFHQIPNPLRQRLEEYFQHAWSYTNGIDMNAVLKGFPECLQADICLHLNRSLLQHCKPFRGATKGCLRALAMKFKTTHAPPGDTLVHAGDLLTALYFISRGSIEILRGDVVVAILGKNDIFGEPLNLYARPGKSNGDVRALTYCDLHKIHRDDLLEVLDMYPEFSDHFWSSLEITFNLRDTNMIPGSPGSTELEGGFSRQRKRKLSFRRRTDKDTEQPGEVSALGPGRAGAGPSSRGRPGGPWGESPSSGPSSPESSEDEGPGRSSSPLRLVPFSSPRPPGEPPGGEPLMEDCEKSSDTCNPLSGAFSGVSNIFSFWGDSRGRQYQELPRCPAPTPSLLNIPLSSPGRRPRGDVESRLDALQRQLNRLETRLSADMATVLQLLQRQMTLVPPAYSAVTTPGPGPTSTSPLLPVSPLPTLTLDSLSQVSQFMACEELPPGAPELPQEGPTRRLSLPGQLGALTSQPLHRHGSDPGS", "assay": "primary screen, population patch clamp on CHO cells stably expressing hERG; higher = less effect of the substance", "units": {"hERG current change (%, negative = inhibition) at 1uM": "%"}, "values": [
      {"compound": "Cc1ccc(NS(=O)(=O)c2ccc(C(=O)N3CCN(c4ncccn4)CC3)cc2)cc1", "hERG current change (%, negative = inhibition) at 1uM": 1.36},
      {"compound": "Cc1ccc(S(=O)(=O)N2CCN(C(=O)CN3CCCSc4ccccc43)CC2)cc1", "hERG current change (%, negative = inhibition) at 1uM": 3.85},
      {"compound": "O=C(NCCCn1ccnc1)C(=O)c1c[nH]c2ccccc12", "hERG current change (%, negative = inhibition) at 1uM": 3.2},
      {"compound": "CCN(CC)C(=O)Oc1cc(=O)n(C)c2ccccc12", "hERG current change (%, negative = inhibition) at 1uM": 6.19},
      {"compound": "COc1ccc(CCn2c(=N)c(C(=O)NC3CCCC3)cc3c(=O)n4cccc(C)c4nc32)cc1", "hERG current change (%, negative = inhibition) at 1uM": -79.9},
      {"compound": "Cc1cccn2c(=O)c3cc(C(=O)NCCN4CCOCC4)c(=N)n(CCCN4CCOCC4)c3nc12", "hERG current change (%, negative = inhibition) at 1uM": 16.7},
      {"compound": "CC(=O)N1CCc2cc(Br)cc(S(=O)(=O)N3CCc4ccccc43)c21", "hERG current change (%, negative = inhibition) at 1uM": -1.76},
      {"compound": "O=C(CC1CCCC1)Nc1nnc(C2CC2)s1", "hERG current change (%, negative = inhibition) at 1uM": 11.5},
      {"compound": "Cc1cccn2c(=O)c3cc(C(=O)NC4CCCC4)c(=N)n(C4CCCC4)c3nc12", "hERG current change (%, negative = inhibition) at 1uM": -87},
      {"compound": "COc1ccc2[nH]cc(CCNC(=O)CCC3CCCCC3)c2c1", "hERG current change (%, negative = inhibition) at 1uM": 1.77},
      {"compound": "CCN(CC)CCn1c(SCC(=O)NCc2ccco2)nc2c(sc3ccccc32)c1=O", "hERG current change (%, negative = inhibition) at 1uM": -50.4},
      {"compound": "CC(C)(C)N(CC#CCC(O)(c1ccccc1)C1CCCC1)CCO", "note": "(stereo not drawn)", "hERG current change (%, negative = inhibition) at 1uM": 15.6},
      {"compound": "O=C(NC1CCCCC1)C(c1ccncc1)N(C(=O)Cn1nnc(-c2cccs2)n1)C1CCCC1", "note": "(stereo not drawn)", "hERG current change (%, negative = inhibition) at 1uM": -4.68},
      {"compound": "COc1ccc(Cl)cc1NC(=O)NN1CCN(C)CC1", "hERG current change (%, negative = inhibition) at 1uM": -7.68},
      {"compound": "O=C(NCCN1CCN(Cc2ccccc2)CC1)c1ccc(CS(=O)(=O)c2ccc(Br)cc2)o1", "hERG current change (%, negative = inhibition) at 1uM": -50.5},
      {"compound": "CC(C)Oc1cccc(C(=O)C2CCCN(C(=O)c3cncs3)C2)c1", "note": "(stereo not drawn)", "hERG current change (%, negative = inhibition) at 1uM": 4.28},
      {"compound": "COc1ccccc1COCC(O)CNCC1(N2CCCCC2)CCCCC1.O=C(O)C(=O)O", "note": "(stereo not drawn)", "hERG current change (%, negative = inhibition) at 1uM": 0.206},
      {"compound": "CN(C)C1=NC[C@H](Cc2ccccc2)N1CCCC1CCCC1", "hERG current change (%, negative = inhibition) at 1uM": -56.8},
      {"compound": "CCOC(=O)c1ccc(NC(=S)N(CCCN2CCN(CC)CC2)Cc2cccs2)cc1", "hERG current change (%, negative = inhibition) at 1uM": -40.2},
      {"compound": "O=C(CN1CCC(NC(=O)c2cccc(F)c2)CC1)Nc1ccc(Br)cc1", "hERG current change (%, negative = inhibition) at 1uM": -53.9},
      {"compound": "CCCCNC(=O)COC(=O)c1cc(C)oc1C", "hERG current change (%, negative = inhibition) at 1uM": 8.11},
      {"compound": "CCOC(=O)C1(CCOc2ccccc2)CCN(Cc2ccc(OCC)c(CO)c2)CC1", "hERG current change (%, negative = inhibition) at 1uM": -82.4},
      {"compound": "COc1ccccc1OCC(=O)NCCS(=O)(=O)N1CCN(c2ccc(F)cc2)CC1", "hERG current change (%, negative = inhibition) at 1uM": -3.49},
      {"compound": "CC(C)n1c(N2CCN(CC(=O)NCc3cccs3)CC2)nc2ccccc21", "hERG current change (%, negative = inhibition) at 1uM": -30.9},
      {"compound": "O=C(Nc1ccccc1N1CCCC1)c1ccccc1F", "hERG current change (%, negative = inhibition) at 1uM": 6.48},
      {"compound": "Cn1nnnc1Sc1ncnc2scc(-c3cccc(S(C)(=O)=O)c3)c12", "hERG current change (%, negative = inhibition) at 1uM": 12.6},
      {"compound": "COc1cc(NC(=O)C(C)Oc2ccccc2)c(OC)cc1NC(=O)c1ccccc1", "note": "(stereo not drawn)", "hERG current change (%, negative = inhibition) at 1uM": 13.2},
      {"compound": "Cn1cc(S(=O)(=O)N2CCC(C(N)=O)CC2)c(=O)n(C)c1=O", "hERG current change (%, negative = inhibition) at 1uM": 11},
      {"compound": "O=C(O)C(=O)O.c1ccc(-c2ccccc2OCCOCCN2CCCCC2)cc1", "hERG current change (%, negative = inhibition) at 1uM": -18.9},
      {"compound": "Cc1ccc(S(=O)(=O)NCC(c2cccnc2)N2CCN(Cc3ccccc3)CC2)cc1", "note": "(stereo not drawn)", "hERG current change (%, negative = inhibition) at 1uM": -39.6},
      {"compound": "COC/C=C/C1=CC2=CC(=O)C(C)(OC(=O)c3cnc4ccccc4n3)C(=O)C2=CN1C1CC1", "note": "(stereo not drawn)", "hERG current change (%, negative = inhibition) at 1uM": 9.57},
      {"compound": "CC(C)C(Sc1nc(-c2ccccc2)cc(-c2ccccc2)c1C#N)C(=O)O", "note": "(stereo not drawn)", "hERG current change (%, negative = inhibition) at 1uM": 9.23},
      {"compound": "COc1ccccc1/C=C(/NC(=O)c1ccccc1)C(=O)NCCCn1ccnc1", "hERG current change (%, negative = inhibition) at 1uM": 13.6},
      {"compound": "CC1CCN(CCCCOc2ccc(C(=O)c3ccccc3)cc2)CC1.O=C(O)C(=O)O", "hERG current change (%, negative = inhibition) at 1uM": -72.4},
      {"compound": "COc1ccc(S(=O)(=O)N2CCOCC2)cc1NC(=O)CCc1cc(OC)c(OC)c(OC)c1", "hERG current change (%, negative = inhibition) at 1uM": 2.32},
      {"compound": "CCCCn1nnc(NC(=O)C(c2ccccc2)c2ccccc2)n1", "hERG current change (%, negative = inhibition) at 1uM": 11.2},
      {"compound": "COCC(C)n1c(C)cc(C(=O)CN2c3cccc4cccc(c34)S2(=O)=O)c1C", "note": "(stereo not drawn)", "hERG current change (%, negative = inhibition) at 1uM": 7.82},
      {"compound": "Cn1cc(Cl)c(-c2n[nH]c(=S)n2-c2ccccc2)n1", "hERG current change (%, negative = inhibition) at 1uM": 14},
      {"compound": "CCN(C(=O)c1cccs1)c1nc(-c2ccc(OC)cc2)cs1", "hERG current change (%, negative = inhibition) at 1uM": 13.4},
      {"compound": "COc1cccc(Nc2ncc(C#N)c(N)n2)c1", "hERG current change (%, negative = inhibition) at 1uM": 12.9},
      {"compound": "COc1ccc(-n2c(SCC(=O)Nc3nccs3)nnc2-c2ccoc2C)cc1", "hERG current change (%, negative = inhibition) at 1uM": -79.4},
      {"compound": "CC1CCN(CC(C)OC(=O)c2ccc3c(c2)OCCO3)CC1.Cl", "note": "(stereo not drawn)", "hERG current change (%, negative = inhibition) at 1uM": 3.75},
      {"compound": "CCOCCCN(C)C1CCN(C(=O)c2oc3ccccc3c2NC(=O)COc2cccc(C)c2)CC1", "hERG current change (%, negative = inhibition) at 1uM": -62.4},
      {"compound": "O=C(c1cccc([N+](=O)[O-])c1)N1CCN(c2ccc(Cl)cc2)CC1", "hERG current change (%, negative = inhibition) at 1uM": 2.13},
      {"compound": "O=C(Nc1ccc2oc(-c3ccncc3)nc2c1)c1ccccc1F", "hERG current change (%, negative = inhibition) at 1uM": 7.55},
      {"compound": "COc1ccc(N2CCN(CC(O)COc3ccc([N+](=O)[O-])cc3)CC2)cc1.Cl", "note": "(stereo not drawn)", "hERG current change (%, negative = inhibition) at 1uM": -45.5},
      {"compound": "COCCOc1nc2ccccc2nc1C", "hERG current change (%, negative = inhibition) at 1uM": 6.8},
      {"compound": "COc1ccccc1CC(=O)N1CCN(c2ccc([N+](=O)[O-])cc2)CC1", "hERG current change (%, negative = inhibition) at 1uM": -8.15}
    ]}
  ]
}
